Among the data in PubChem BioAssay AID623870 (Broad Institute, 2012) are inhibition values, retold here.

Hit rate of the full screen: of about 390,000 compounds, about 2,600 (0.67%) were called active. The list comes from a sample in which actives are over-represented; it also holds similar structures and randomly drawn compounds. Values without a mark were called inactive.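 How the source made its calls: active means mean inhibition of replicates at least 50% and at least half of replicates each reaching 50%; inconclusive means half or more replicates reach 50% but mean below 50%; inactive means the rest.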

The target in this assay is Transforming acidic coiled-coil-containing protein 3 (Homo sapiens) (UniProt Q9Y6A5). The experiment in a line: disruptors of ARNT/TACC3 protein interaction, primary screen, biochemical, AlphaScreen, single concentration (AID 623870).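 Further: 0% = complete ARNT plus TACC3 wells and 100% = ARNT alone without TACC3.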 Conditions: AlphaScreen His-ARNT PAS-B/GST-TACC3 binding, luminescence; at 9.99 µM; hits give high values; TACC3 fragment carries E629A point mutation.
As for `CCNC(=O)C[C@H]1CC[C@@H]2[C@H](COc3ccc(NC(=O)Nc4cccc(Cl)c4)cc3C(=O)N2C)O1`, the inhibition is 4.93%. For `CN1C[C@H]2[C@@H](c3ccccc31)[C@@H](CO)N2C(=O)Nc1ccccc1` the value was -0.471%. With `COC(=O)[C@@H]1[C@@H](CO)[C@@H]2Cn3c(ccc(C4=CCCC4)c3=O)[C@@H]2N1Cc1cncnc1`, the inhibition is -4.04%.

As to `Clc1ccc(-c2cc(COc3ccccc3)no2)cc1Cl`, the inhibition was 1.19%. With `CC(Nc1nc(C(F)(F)F)nc2ccccc12)c1cccs1` (stereo not given), the inhibition was -5.59%.

On to `CC=Cc1ccc2n(c1=O)C[C@@H]1[C@@H](CO)[C@H](C(=O)NCC3CC3)[C@H]2N1C(=O)c1ccccc1` (mixture of isomers), for which the inhibition is -1.91%. For `Cc1nc2ccccc2c(=O)n1-c1ccc(NS(=O)(=O)c2ccc(F)cc2F)cc1`, the inhibition is -1.59%. For the compound `CCNC(=O)C[C@@H]1CC[C@H](NC(=O)NC2CCCCC2)[C@H](CO)O1`, the inhibition was 14.7%. The value for `O=C(Nc1ccccc1)Oc1cccc2cccnc12` was -7.89%; that for `CCN(CC)CCOc1ccc2c(c1)C(=NNC(=O)c1ccccn1)c1cc(OCCN(CC)CC)ccc1-2` was 58.8% (active). As to `CN1CCN(C(=O)C[C@H]2CC[C@H]3[C@H](COc4ccc(NC(=O)C5CC5)cc4C(=O)N3C)O2)CC1`, the inhibition is -1.07%.

For the compound `CN(C)C(=O)c1cccc(-c2ccc3c(c2)[C@H]2[C@H](CCN2C(=O)Cc2ccccc2)[C@H](CO)N3)c1`, the inhibition was -7.24%. Regarding `CN(C)C(=O)C[C@@H]1CC[C@H](NC(=O)NC2CCCCC2)[C@@H](CO)O1`, the inhibition is -17%. In the case of `Oc1ccc(Br)cc1/C=N/Nc1ccccn1`, the inhibition was 44.2% (active). For `Cc1noc(C)c1NC(=O)N[C@H]1C=C[C@@H](CC(=O)Nc2ccccc2)O[C@H]1CO` the value was -3.76%. For `COCC(=O)N1C[C@H]2[C@@H](c3ccccc31)[C@@H](CO)N2Cc1ccccc1` the value was 4.41%. For `C[C@H]1CN([C@@H](C)CO)C(=O)Cc2cc(NC(=O)CCC(F)(F)F)ccc2O[C@H]1CN(C)C(=O)NC1CCCCC1` the value was -6.06%. Take `C[C@@H]1CN([C@@H](C)CO)C(=O)c2cc(NC(=O)C3CCCCC3)ccc2O[C@@H]1CN(C)S(=O)(=O)c1ccc(F)cc1`: the inhibition was -1.9%. As to `Cc1ccccc1CSc1nnc(-c2ccccn2)n1N`, the inhibition is 54.4% (active). Consider `Cc1ccc(S(=O)(=O)Nc2ccc3c(c2)C(=O)N([C@H](C)CO)C[C@H](C)[C@H](CN(C)C(=O)Nc2ccc4c(c2)OCO4)OCCCC[C@@H](C)O3)cc1`, for which the inhibition was -0.754%. For `C[C@H]1CN([C@@H](C)CO)C(=O)c2cc(C3=CCCCC3)cnc2O[C@H]1CN(C)Cc1ccncc1` the value was -9.48%; for `Cn1c(=NC(=O)c2cnccn2)sc2ccccc21`, 50.2% (active). The value for `Nc1nnnn1/N=C/c1cccs1` was 3.88%. For `C[C@@H]1CN([C@H](C)CO)C(=O)c2cc(NC(=O)Nc3ccc4c(c3)OCO4)ccc2O[C@@H]1CN(C)C(=O)Nc1ccc(F)cc1`, the inhibition is 14%.

With `C[C@H]1CN([C@@H](C)CO)C(=O)c2cc(C3=CCCC3)cnc2O[C@@H]1CN(C)C(=O)c1ccccc1`, the inhibition is -1.02%.
